Screens (PubChem BioAssay)
LNCaP diff act = activators of LNCaP prostate cell differentiation; flow cytometry side scatter, 4 d; side scatter shift, % at 10 µM; hit rate 0.56% among 24,000; AID 795;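 active means side scatter shift above 30%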;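 further: androgen-responsive LNCaP prostate cancer cells in charcoal-stripped serum medium; percent of cells past a gate set so DMSO wells show 10% shift; higher shift means more granular cells and more differentiation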
VLA-4 antagonist = inhibitors of LDV-FITC ligand binding to Mn2+-activated human VLA-4 integrin | P13612 | Jurkat cells, LDV-FITC binding with Mn2+, flow cytometry; 100% = Mn2+-driven binding gain fully reversed | inhibition, % at 10 µM (by protocol) | hit rate 0.2% among 24,000 | AID 529;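 active means inhibition above 50%; inconclusive means compound itself fluorescent, judged against control cell fluorescence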;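 further: 0% = Mn2+ stimulated cells lacking compound and 100% = ligand binding without Mn2+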
Target sequence (P13612 whole entry, looked up): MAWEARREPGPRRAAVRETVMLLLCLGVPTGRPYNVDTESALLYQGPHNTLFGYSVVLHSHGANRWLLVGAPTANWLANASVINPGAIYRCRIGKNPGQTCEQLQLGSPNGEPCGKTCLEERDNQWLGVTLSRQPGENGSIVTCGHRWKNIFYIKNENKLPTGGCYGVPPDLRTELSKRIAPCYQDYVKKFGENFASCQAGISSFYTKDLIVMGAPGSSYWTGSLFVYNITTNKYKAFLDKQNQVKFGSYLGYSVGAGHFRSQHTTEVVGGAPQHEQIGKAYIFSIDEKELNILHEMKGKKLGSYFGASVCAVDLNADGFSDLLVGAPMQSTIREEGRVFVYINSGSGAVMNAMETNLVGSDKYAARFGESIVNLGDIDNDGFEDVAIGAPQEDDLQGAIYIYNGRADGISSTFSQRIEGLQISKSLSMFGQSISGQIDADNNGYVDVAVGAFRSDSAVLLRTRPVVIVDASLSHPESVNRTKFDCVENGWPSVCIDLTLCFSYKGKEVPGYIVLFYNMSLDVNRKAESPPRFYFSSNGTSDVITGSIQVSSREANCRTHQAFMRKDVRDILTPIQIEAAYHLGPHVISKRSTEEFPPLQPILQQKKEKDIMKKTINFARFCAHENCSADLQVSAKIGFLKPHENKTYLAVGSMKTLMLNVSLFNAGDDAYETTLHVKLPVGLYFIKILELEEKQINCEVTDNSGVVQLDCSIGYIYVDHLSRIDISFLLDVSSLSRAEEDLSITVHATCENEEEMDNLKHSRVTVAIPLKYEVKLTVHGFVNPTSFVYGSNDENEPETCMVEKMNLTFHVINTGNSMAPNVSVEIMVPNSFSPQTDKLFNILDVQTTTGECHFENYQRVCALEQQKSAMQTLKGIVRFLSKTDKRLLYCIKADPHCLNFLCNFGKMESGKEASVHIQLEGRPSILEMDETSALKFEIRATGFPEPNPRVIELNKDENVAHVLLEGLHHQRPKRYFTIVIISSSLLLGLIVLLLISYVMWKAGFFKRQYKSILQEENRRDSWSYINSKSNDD
Autofluor Jurkat = compound fluoresces in Jurkat cells, VLA-4 screen interference; compound autofluorescence, flow cytometry; hits give high values; 1 = vehicle-only cell background; AID 576; fluorescence ratio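 (tested at 10 µM compound in the well)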; hit rate 0.61% among 24,000;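 active means fluorescence ratio above 2.44, which is 1 plus 3 SD of all ratios; inconclusive means signal too bright to measure linearly, ratio around 10 or more; inactive means fluorescence ratio below 2.44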;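 further: green fluorescence of cells measured with 488 nm excitation and 530 nm emission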
FPR binder = binds the human formylpeptide receptor FPR. P21462. FPR-expressing cells, fluorescent ligand binding, flow cytometry. inhibition, % (concentration not given with the values). hit rate 0.74% among 24,000. AID 440;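 further: 0% = buffer wells and 100% = receptor blocker peptide wells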
FPRL1 ligand = human FPRL1 ligand, with FPR counter-screen | P25090 | FPRL1-expressing cells, fluorescent ligand binding inhibition, flow cytometry | inhibition, % (concentration not given with the values) | hit rate 0.3% among 24,000 | AID 441;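 further: 0% = buffer alone and 100% = receptor blocker peptide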
VLA-4 allo ag = allosterically activates the human VLA-4 integrin | P13612 | Jurkat cells, LDV-FITC binding, flow cytometry | activation, % at 10 µM (by protocol) | 24,000 tested, under 10 active | AID 528;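 active means fluorescent ligand binding to cells raised by more than 40% of the manganese-induced maximum; inconclusive means compound's own fluorescence above 85% of the ligand control signal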;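 further: 0% = ligand binding without compound and 100% = manganese-stimulated maximal binding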
* hit, by the source's call; ? = inconclusive; / = no result given. Most compounds without a hit are left out; they make up all but 1.9% or so of the library. Unless noted, no stated cut-off is given here; in the data, active means inhibition above about 30%; inconclusive means no clear call, values can overlap the other calls; inactive means below that.

SMILES	LNCaP diff act	VLA-4 antagonist	Autofluor Jurkat	FPR binder	FPRL1 ligand	VLA-4 allo ag
COc1cccc2cc(C(=O)C3=C(O)C(=O)N(Cc4ccco4)C3c3cccnc3)oc12 (configuration not stated)	/	/	/	34*	30	/
COc1ccc(/C(O)=C2/C(=O)C(=O)N(CCN3CCOCC3)C2c2ccc(C)cc2)cc1 (configuration not stated)	/	/	/	26	31*	/
Cc1ccc(C)c(/C(O)=C2/C(=O)C(=O)N(CCN3CCOCC3)C2c2ccc(C)o2)c1 (configuration not stated)	/	/	/	0	-2	/
CC1Cc2ccccc2N1C(=O)Cn1c(=O)oc2cc(S(=O)(=O)N3CCCCC3)ccc21 (configuration not stated)	1	?	5.1*	-8	-7	?
Cc1nc2c(C#N)c[nH]n2c(=O)c1Cc1ccccc1	/	/	/	40*	-7	/
O=c1c2c(nc3c(-c4cccc5ccccc45)c[nH]n13)CCC2	/	/	/	-14	-1	/
Cc1oc(-c2ccc(Cl)cc2)nc1CN1CCCC(C(=O)N2CCc3ccccc32)C1 (configuration not stated)	5	59*	1.1	3	-3	-10
COc1ccc(C(O)C(CC(=O)NCCCOC(C)C)C(=O)NCCCOC(C)C)cc1OC (configuration not stated)	2	13	1	3	-1	-3
CC(=O)c1cccc(NC(=O)Nc2ccc3c(c2)N(C)C(=O)CS3)c1	6	?	1.4	10	0	?
CCOC(=O)CSc1nnc(CNC(=O)c2cc(OCC)c(OCC)c(OCC)c2)n1C	3	16	0.92	-6	51*	11
Cc1sc(CO)c(Sc2ccccc2)c1C(=O)O	/	-2	0.98	2	-8	5
CCCCNC(=O)c1sc(=S)n2c1[nH]c(=O)c1ccccc12	12	?	1.3	89*	4	?
CCCC(=O)c1cc2ccccc2oc1=O	0	-34	1	4	1	0
COc1cc(C2C(C(=O)c3cccs3)=C(O)C(=O)N2Cc2ccco2)cc(OC)c1OC (configuration not stated)	/	/	/	83*	27	/
CC(C)(C)C(=O)CNS(=O)(=O)c1ccc(S(=O)(=O)NC2CCCC2)cc1	8	-1	1.1	4	-5	0
COc1ccc2ccccc2c1C1CC(=O)N2CN(Cc3ccco3)CSC2=C1C#N (configuration not stated)	5	?	1.2	1	-3	?
COc1ccc2ccccc2c1C1CC(=O)N2CN(C3CCCCC3)CSC2=C1C#N (configuration not stated)	3	?	1.2	64*	2	?
CC(=O)Nc1cc(C(=O)N2CCOCC2)ccc1S(=O)(=O)c1ccc(C)cc1	37*	?	1.1	-1	13	-5
COc1ccc(N2CCN(C(=O)C3CCCN(S(=O)(=O)c4cccc5cccnc45)C3)CC2)cc1 (configuration not stated)	11	7	1	-11	2	1
CC1Cc2ccccc2N1C(=O)C1CCCN(S(=O)(=O)c2cccc3cccnc23)C1 (configuration not stated)	8	?	3.6*	-6	-12	?
CCOC(=O)CCn1nc(-c2ccc(Cl)cc2)cc1N	11	-10	1	54*	51*	4
Cc1cc(N2CCN(C)CC2)nc2ccc(NC(=O)c3ccc4c(c3)OCO4)cc12	57*	-2	1.1	-6	4	1
O=C(CSc1ncc(-c2ccc(F)cc2)[nH]1)N1CCCCC1	9	-11	1	-2	1	1
CN(C)c1nc2c(c(=O)[nH]c(=O)n2C)n1Cc1ccccc1Br	8	2	1	-5	-4	4
COC(=O)C1Cc2c([nH]c3ccccc23)CN1 (configuration not stated)	9	?	4.1*	-8	-7	?
SMILES	LNCaP diff act	VLA-4 antagonist	Autofluor Jurkat	FPR binder	FPRL1 ligand	VLA-4 allo ag
Nc1nc(Cn2nnc(-c3ccccc3F)n2)nc(N2CCOCC2)n1	3	-5	1	0	6	2
N#CCCSc1ccccc1NC(=O)c1ccc(S(=O)(=O)N2CCCC2)cc1	10	?	1.3	1	-2	?
O=C(Cn1c(=O)oc2cc(S(=O)(=O)N3CCc4ccccc43)ccc21)N1CCCCC1	13	?	1.2	-2	1	?
CCN(CC)S(=O)(=O)c1ccc(Nc2nc3ccccc3n3nnnc23)cc1	6	?	3.2*	-11	-2	?
CCN(CC)S(=O)(=O)c1ccc(NC(=O)Cn2cnc3ccccc3c2=O)cc1	14	-5	1	0	1	-3
Cc1nnc(N2C(=O)C(O)=C(C(=O)c3ccco3)C2c2ccc(F)cc2)s1 (configuration not stated)	8	0	1	2	1	-9
COCCN1C(=O)C(O)=C(C(=O)c2cccs2)C1c1ccccc1 (configuration not stated)	/	/	/	60*	-5	/
CC(=O)SCC(=O)N=c1sc2cc(F)ccc2n1C	14	-15	0.99	56*	34*	8
O=C(c1nc2n(n1)C(c1ccc(Cl)cc1)C=C(c1ccccc1)N2)N1CCOCC1 (configuration not stated)	13	?	3.5*	-3	-8	?
COc1cccc(C2C(C(=O)c3cc4ccccc4o3)=C(O)C(=O)N2c2cc(C)on2)c1OC (configuration not stated)	/	/	/	54*	2	/
CCOc1ccccc1NC(=O)CSc1nccn1-c1ccccc1	17	28	0.97	44*	37*	-4
COCCOC(=O)c1cc(C(=O)c2cc(F)ccc2O)coc1=N	13	?	4.1*	-6	-8	?
O=C(O)CCCCCCC1C(=O)NC(=O)N1CCC(O)C1CCCCC1 (configuration not stated)	3	-6	0.99	4	-2	-2
COc1cccc(N2CCN(c3ncnc4c3[nH]c3ccc(F)cc34)CC2C)c1 (configuration not stated)	3	95*	1.1	-1	4	-36
Cc1cccn2c(=O)c3cc(C(=O)NCc4ccccc4)c(=N)n(CCCN4CCOCC4)c3nc12	58*	?	1.1	4	-2	?
COc1cccc2sc(Nc3nnc(-c4ccccc4Cl)o3)nc12	/	73*	1	/	/	7
CCOC(=O)Cn1c(=NC(=O)CSC(C)=O)sc2cc(OC)ccc21	10	13	0.99	25	15	2
CCc1cccc(NC(=O)CN(c2ccc(OC)cc2)S(=O)(=O)c2c(C)n[nH]c2C)c1	8	62*	0.91	-2	1	-7
Cc1nc(C)c(C(=O)C2=C(O)C(=O)N(CCCn3ccnc3)C2c2ccccc2)s1 (configuration not stated)	9	-16	1.1	1	4	0
